# Only some compounds are listed: those with a hit (about 6% of all), similar ones and a draw of the others.
# DRD3 agonist – qHTS of D3 Dopamine Receptor Agonist: qHTS; hit rate 0.58% among 410,000; D3R DiscoveRx beta-arrestin cells, luminescence, 90 min; max activation, %; AID 652048, 2013; in the data active = max activation above about 30%
#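 Agonist mode: compounds and dopamine controls were applied to plated cells for 90 min at 37 degrees C after an overnight attachment at 1500 cells/well. Luminescent read-out followed 30 - 60 minutes at room temperature with DiscoveRx detection reagent.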
# DRD3 antagonist – qHTS of D3 Dopamine Receptor Antagonist: qHTS; D(3) dopamine receptor (Homo sapiens), P35462; D3R cells, DiscoveRx beta-arrestin luminescence, antagonist mode; hits give low values; max response, negative = inhibition, %; hit rate 2.5% among 360,000; in the data active = max response below about -50%; inconclusive = no clear call, values can overlap the other calls
#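 Cells plated overnight at 1500 cells/well, then exposed to library compounds with dopamine controls for 90 minutes at 37 degrees C. DiscoveRx reagent added for 30–60 minutes at room temperature; luminescence read, quantitative HTS format.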
# D1 antag – Antagonist of Human D 1 Dopamine Receptor: qHTS; HEK293 TREx D1 cells, calcium flux, dopamine EC80; hits give low values; hit rate 3.2% among 360,000; D(1A) dopamine receptor (Homo sapiens), P21728; activity change, negative = inhibition, % at 10 µM; in the data active = activity change below about -30%
# Target sequence (P21728 whole entry, looked up): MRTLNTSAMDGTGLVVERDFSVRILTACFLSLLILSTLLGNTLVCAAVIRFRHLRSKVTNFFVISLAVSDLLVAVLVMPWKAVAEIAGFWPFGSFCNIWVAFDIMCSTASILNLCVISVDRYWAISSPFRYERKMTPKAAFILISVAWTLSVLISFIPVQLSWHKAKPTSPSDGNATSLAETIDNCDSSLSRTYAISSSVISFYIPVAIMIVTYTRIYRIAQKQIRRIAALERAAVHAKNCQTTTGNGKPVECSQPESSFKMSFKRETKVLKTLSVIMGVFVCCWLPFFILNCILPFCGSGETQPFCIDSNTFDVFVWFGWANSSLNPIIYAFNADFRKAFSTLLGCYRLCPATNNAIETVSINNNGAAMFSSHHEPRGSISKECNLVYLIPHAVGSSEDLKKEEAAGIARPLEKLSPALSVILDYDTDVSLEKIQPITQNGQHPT
#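 Tetracycline-induced HEK293 T-REx cells with force-coupled D1 receptor were loaded with a no-wash calcium dye. Compound was added after a 10 s baseline and read kinetically for 180 s; EC80 dopamine was then added and calcium flux followed another 180 s.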
# D1 ag – Allosteric Agonists of the Human D1 Dopamine Receptor: qHTS | hit rate 1% among 360,000 | D(1A) dopamine receptor (Homo sapiens), P21728 | HEK293 T-REx D1 cells, calcium flux, agonist mode | activation, % at 2 µM | AID 504660, 2011; in the data active = activation above about 30%
#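 Tetracycline-induced HEK293 TREx D1 cells, force-coupled to calcium signalling, were dye-loaded with a no-wash calcium kit. Compound was pin-added after a 10 s baseline. Fluorescence was read kinetically at 1 cycle/s for 180 s, with calcium rises flagged as agonism.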
# BCR signal inh – qHTS Assay to Find Inhibitors of Chronic Active B-Cell Receptor Signaling. ABC-DLBCL IkBa-CBG/CBR reporter, luminescence ratio, 4 h. Potency, µM (doses to about 46.1 µM), hits mostly inhibitors. hit rate 0.05% among 340,000. AID 493014, 2011; active = well fitted inhibition curve with a large enough effect in the signal ratio, with a control signal flat, not every such curve was filed as active; inconclusive = small, poorly fitted or top-dose-only effect, or effect the other way, or a change in a side signal; the % refers to the signal ratio
#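 TMD8 ABC-DLBCL cells carrying doxycycline-inducible green luciferase fused to IkappaBalpha plus unfused red luciferase were exposed to compounds (up to 46 uM) for 4 hrs at 37C. Activity came from the overlap-corrected green/red luminescence ratio.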
# D1 potentiator – Potentiators of Human D1 Dopamine Receptor: qHTS | D(1A) dopamine receptor (Homo sapiens), P21728 | HEK293 TREx D1 cells, calcium flux, dopamine EC20 potentiation | potentiation, % at 10 µM | hit rate 0.036% among 360,000; in the data active = potentiation above about 30%
# Numbers stand for hits; - = inactive; ? = inconclusive; . = not tested or not shown.
SMILES,DRD3 agonist,DRD3 antagonist,D1 antag,D1 ag,BCR signal inh,D1 potentiator
COC(=O)c1ccc(/C=C/C(=O)c2ccc(OC)c(OC)c2)cc1,-,-,-,-,?,-
CC(=O)Nc1ccc(NC(=O)c2oc3c(c2C)-c2nn(Cc4ccccc4Cl)cc2CC3)cc1,-,.,-,-,.,-
O=C(CCC(=O)Nc1ccc(F)cc1)N/N=C/c1cc([N+](=O)[O-])ccc1O,-,-70,-,-,-,-
O=C(O)c1cccc(N/N=C/c2ccc(-c3ccccc3)cc2)c1,-,-,-,-,?,-
CC(C)(C)C(=O)OC/C(N)=N/OC(=O)c1ccc(Cl)cc1,-,-,-43,-,-,-
COc1ccc(NC(=O)CN2CCN(c3ccccc3F)CC2)cc1,-,-87,-,-,-,-
O=C(COC(=O)C1CC1)Nc1ccc(Oc2ccccc2)cc1,-,-,-35,-,?,-
O=C(CCn1c(=O)c2ccccc2n(Cc2cccnc2)c1=O)NCc1ccc2c(c1)OCO2,-,-59,-,-,?,-
Cc1cc(C)cc(-n2c(C)cc(/C=N/NC(=O)CSc3ncccn3)c2C)c1,-,-,-,44,-,-
CC(C(=O)N(C)C1CCS(=O)(=O)C1)N1C(=O)/C(=C/c2ccc(F)cc2)SC1=S (stereo unspecified),-,-,-41.6,-,?,-
C=C(C)Cn1c(SCC(=O)Nc2ccccc2C)nc2sc3c(c2c1=O)CCCC3,-,.,-,-,.,-
CN(C(=O)Cn1c(=O)n(Cc2ccc(C(=O)NCc3ccc4c(c3)OCO4)cc2)c(=O)c2ccccc21)c1ccccc1,-,.,-,-,.,-
CN(C)CCN(C(=O)C1CCN(S(=O)(=O)c2cccs2)CC1)c1nc2ccc(F)cc2s1,-,-,-,-,-,-
CC1Oc2ccccc2OC1C(=O)Nc1nccs1 (stereo unspecified),-,-,-,-,-,-
N/C(=N\S(=O)(=O)c1cc(C(F)(F)F)cc(C(F)(F)F)c1)c1ccc(Cl)cc1,-,-,-77,-,-,-
O=S(=O)(Nc1cccc(-c2ccc(N3CCCCC3)nn2)c1)c1cccs1,-,.,-,-,.,-
Cc1noc(C)c1CSCC(=O)N(C)CC(=O)Nc1ccc(Cl)cc1,-,-,-44,-,-,-
Cc1ccc(NC(=O)C2CCCN(S(=O)(=O)c3ccc4[nH]c(=O)ccc4c3)C2)cc1Cl (stereo unspecified),-,.,-48,-,.,-
C=CCNC(=O)c1onc(CSc2ccc(F)cc2)c1C(=O)NCC=C,-,-,-,-,-,-
OCCNCCCCOc1cccc(Br)c1,-,-,-,-,-,-
Oc1ccc(Cl)cc1C1=Nc2ccccc2N=C(c2cccc(Br)c2)C1,-,.,-,-,.,-
COc1ccc2oc(C(=O)N3CCN(C(=O)c4ccco4)CC3)c(C)c2c1,-,-,-36,-,?,-
Cc1ccc(N2CC(c3nnc(Cc4ccc(F)cc4)o3)CC2=O)cc1 (stereo unspecified),-,.,-,-,.,-
O=c1oc2ccccc2cc1-c1cn2cc(Cc3ccc(Br)cc3)sc2n1,-,.,-,45,.,-
COc1ccc(-n2nc(C(=O)NCCc3cccc(C)c3)c3c4ccccc4n(C)c3c2=O)cc1Cl,-,.,-,-,.,-
O=C(CN1CCCCCC1)Nc1ccc(Oc2ccccc2)cc1,-,-,-38,67,-,-
CC(=O)c1ccc(NC(=O)COc2ccccc2-c2nc(C)no2)cc1,-,.,-,-,.,-
Cc1ccc(-n2c(SCC(=O)NCc3ccco3)nc3c([nH]c4ccccc43)c2=O)cc1,-,-50,-,-,?,-
Cn1c(=O)c2c(ncn2CC(=O)Nc2cc(Cl)cc(Cl)c2)n(C)c1=O,-,.,-,-,.,-

# From PubChem
